Screens from PubChem BioAssay.
D2 ag-1: Beta-Arrestin HTS for Positive Allosteric Modulators of the Human D2 Dopamine Receptor: Agonists; DiscoveRx PathHunter D2 beta-arrestin, luminescence, 90 min; 100% = 57 uM dopamine signal; activation, % (concentration not given with the values); 360,000 compounds, 0.084% hits; in the data active = activation above about 40%
Target sequence (P14416 whole entry, looked up): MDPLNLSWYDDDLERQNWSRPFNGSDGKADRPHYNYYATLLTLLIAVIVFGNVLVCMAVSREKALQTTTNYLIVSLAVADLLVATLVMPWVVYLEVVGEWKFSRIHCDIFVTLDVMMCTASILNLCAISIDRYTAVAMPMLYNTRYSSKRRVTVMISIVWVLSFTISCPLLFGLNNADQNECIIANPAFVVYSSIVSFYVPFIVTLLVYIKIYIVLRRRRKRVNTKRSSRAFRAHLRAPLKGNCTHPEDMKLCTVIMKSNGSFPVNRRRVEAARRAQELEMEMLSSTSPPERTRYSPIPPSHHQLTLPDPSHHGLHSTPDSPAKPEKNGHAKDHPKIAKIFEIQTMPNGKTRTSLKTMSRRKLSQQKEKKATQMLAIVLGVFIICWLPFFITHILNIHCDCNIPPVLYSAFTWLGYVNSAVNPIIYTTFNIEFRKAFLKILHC
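DiscoveRx PathHunter D2 beta-arrestin cells (2,100/well) attached overnight, then compound-stimulated 90 min at 37 C in HBSS/10 mM HEPES/0.1% Tween-20 buffer; beta-galactosidase complementation read by luminescence after 1 h at ambient temperature. Dopamine 57 uM final (EC100) as control.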
D2 PAM-1: HTS Assay for Positive Allosteric Modulators of the Human D2 Dopamine Receptor: Primary Screen for Potentiators; D(2) dopamine receptor (Homo sapiens), P14416; potentiation, % at 10 µM; 340,000 compounds, 0.34% hits; HEK293 T-REx D2, calcium flux, EC20 dopamine potentiation;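 active = potentiation over 3 SD above the plate norm, cut at about 30% in these data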; note: 0% is about no effect
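Tetracycline-induced Hek293 Trex D2 cells, force-coupled to calcium, loaded with no-wash calcium dye. Compound added with 180 s kinetic read for agonism, then EC20 dopamine and a further 180 s read for potentiation.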
D2 ag-2: HTS Assay for Allosteric Agonists of the Human D2 Dopamine Receptor: Primary Screen for Agonists. HEK293 T-REx D2 cells, calcium flux agonist mode. activation, % at 2 µM. 340,000 compounds, 0.53% hits;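 active = activation over 3 SD above normal in the single-dose calcium agonist read, cut at about 30% in these data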; note: 0% is about no effect
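Tetracycline-induced HEK293 Trex cells with D2 receptor force-coupled to calcium signaling, plated overnight at 30 C and loaded with no-wash calcium dye. Calcium flux read kinetically for 180 s after compound addition; responses flag agonists.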
D2 PAM-2: Beta-Arrestin HTS for Positive Allosteric Modulators of the Human D2 Dopamine Receptor: Potentiators. 360,000 compounds, 0.23% hits. AID 624464, 2012. potentiation, % (test concentration not listed). DiscoveRx D2 beta-arrestin cells, luminescence, 90 min; 100% = 57 uM dopamine signal. D(2) dopamine receptor (Homo sapiens), P14416; in the data active = potentiation above about 50%
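PathHunter D2 cells, attached overnight at 37 deg C, received compound in DMSO plus dopamine at EC20 (50 nM final) for 90 min at 37 deg C. Beta-arrestin recruitment was read as luminescence after 1 h with detection reagent at ambient temperature.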
D2 antagonist: HTS Assay for Allosteric Antagonists of the Human D2 Dopamine Receptor: Primary Screen for Antagonists; inhibition, % at 10 µM; D(2) dopamine receptor (Homo sapiens), P14416; AID 485344, 2010; 340,000 compounds, 2% hits; HEK293 TREx D2 cells, calcium flux, dopamine EC80; in the data active = inhibition above about 30%; inactive = below that, where a call was filed; note: 0% is about no effect
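Tetracycline-induced HEK293 T-REx cells expressing D2 force-coupled to calcium signalling were dye-loaded, exposed to compound for 180 s, then challenged with an EC80 of dopamine; calcium flux was followed kinetically for a further 180 s.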
Active calls of the source: *; ? = inconclusive; . = no result shown; ! = a repeat was not active. Most compounds without a hit are left out; they make up all but 2.4% or so of the library.

SMILES | D2 ag-1 | D2 PAM-1 | D2 ag-2 | D2 PAM-2 | D2 antagonist
Cc1ccc(NC(=S)NC2CC3CCC(C2)N3Cc2ccco2)c(C)c1 (configuration not stated) | -2.1 | -15.0 | -0.5 | -24.5 | 4.2
O=C(NCC(c1ccco1)N1CCCC1)c1cn(-c2ccccc2)nc1-c1ccc(F)cc1 (configuration not stated) | -3.6 | -22.5 | -1.1 | -48.6 | 75.9*
COC1=CC(=Cc2c(N)n3nc(CC(=O)N4CCCCC4)sc3nc2=O)C=C(OC)C1=O | -2.6 | 6.7 | 70.4* | 2.5 | -1.5
Cc1[nH]c2ccc(F)cc2c1CCN(Cc1cccnc1)C(=S)Nc1ccccc1 | -5.4 | -7.8 | -0.3 | -9.3 | 10.6
Cc1cccc(S(=O)(=O)NC(=O)C2(C)CCN2C(=O)c2c(C)noc2C)c1 (configuration not stated) | -4.8 | . | . | -6.8 | .
Cc1ccc(S(=O)(=O)N(C)C)cc1NC(=O)C1CCCC1 | -10.7 | -11.2 | 1.1 | -26.6 | -8.8
CCN1CCN(c2nc(Nc3ccc(C)c(C)c3)nc(N)c2[N+](=O)[O-])CC1 | -5.9 | -21.9 | -1.7 | -15.2 | 51.5*
Cc1nc(N2CCCC2)c2c(C(=O)N3CCN(c4cc(Cl)ccc4C)CC3)c(C)oc2n1 | . | -7.2 | -0.7 | . | .
Cc1ccc(NS(=O)(=O)c2ccc3c(c2)OCCCO3)cc1S(=O)(=O)N1CCOCC1 | 3.2 | 10.8 | 0.7 | -3.9 | -8.3
CCC(=O)Nc1nc(-c2ccc3c(c2)OCCO3)cs1 | 1.9 | -2.6 | 0.4 | -0.9 | 31.8*
COCCn1c(C)cc(/C=C(\C#N)C(=O)OC(C)C(=O)Nc2ccc(NC(C)=O)cc2)c1C (configuration not stated) | -0.2 | -3.5 | 0.0 | 1.0 | 33.4*
COc1ccc(C(=O)/C=C/Nc2ccc([N+](=O)[O-])cc2C)c(OC)c1 | -2.5 | 1.1 | -0.8 | -6.1 | -8.6
N/C(=N\OC(=O)c1ccc(OCC(F)(F)F)nc1)c1ccc(Cl)cc1 | ? | 4.5 | 0.5 | 53.0* | 30.3*
Cc1ccc(S(=O)(=O)c2cnc(SCC(=O)Nc3cc(C)cc(C)c3)nc2N)cc1 | . | 4.3 | . | . | .
c1ccc2c(OCCCN3CCCCCC3)cccc2c1 | -2.4 | -32.1 | -0.4 | -79.3 | 73.9*
O=C(Nc1ccc(NC(=O)C2CC2)cn1)c1ccccc1Cl | -1.9 | 9.5 | -0.3 | 2.1 | 22.5
O=C(O)CC(NC(=O)C1CCCCC1)c1cc([N+](=O)[O-])ccc1Cl (configuration not stated) | -4.7 | 2.8 | 0.3 | -4.3 | -14.4
COc1ccccc1NC(=O)C(=O)NCCc1csc(-c2cccc(F)c2)n1 | . | -6.2 | 3.4 | . | .
CCOC(=O)CNC(=O)c1ccc2c(c1)OCCO2 | -2.4 | -6.6 | 0.1 | -3.4 | -2.8
CCN(C(=O)c1nn(-c2ccc(OC)cc2)c(=O)c2c1c1ccccc1n2C)c1ccc(OC)cc1 | 2.7 | -17.0 | -0.4 | -7.8 | 19.7
O=C(CCS(=O)(=O)c1cc2c(cc1Cl)NC(=O)CO2)NCCc1ccccc1 | -7.0 | -2.7 | 0.8 | -0.2 | -2.8
CCN1CCN(C(=O)CS(=O)Cc2nc(-c3ccc(OC)cc3)oc2C)CC1 (configuration not stated) | -5.0 | -14.4 | -0.3 | -4.2 | 39.9*
CC(C)=N/N=c1\scc(C)n1Cc1ccco1 | 2.0 | 8.3 | 0.7 | 6.7 | 39.9*
COc1ccc2oc(C(=O)OCC(=O)N3CCN(C(C)=O)CC3)c(C)c2c1 | -3.9 | -2.2 | 0.9 | 27.8 | -9.1
C[C@@H]1O[C@@H](Oc2c(-c3ccc(O)c(O)c3)oc3cc(O)cc(O)c3c2=O)[C@H](O)[C@H](O)[C@H]1O | -5.9 | . | . | 10.7 | .
SMILES | D2 ag-1 | D2 PAM-1 | D2 ag-2 | D2 PAM-2 | D2 antagonist
O=C(CCNC(=O)C1CCN(S(=O)(=O)c2ccc(F)cc2)CC1)NCc1ccc(F)cc1 | 4.2 | 3.6 | 0.6 | 2.9 | 32.7*
c1ccc2c(c1)OC(CCCN1CCCCC1)c1ccccc1S2 (configuration not stated) | -4.8 | -27.7 | 1.1 | -30.8 | 87.0*
CCc1ccccc1N(C(=O)c1snc(C(N)=O)c1N)C(C(=O)NCC1CCCO1)c1ccc(C)o1 (configuration not stated) | 4.8 | 0.1 | 0.5 | -1.1 | 32.6*
COc1ccc(CCNC(=O)CN2C(=O)c3ccccc3S2(=O)=O)cc1 | -0.6 | 2.4 | 0.0 | -4.8 | 34.5*
O=C(CNC(=O)c1ccc([N+](=O)[O-])cc1)N/N=C\c1ccc(OC(=O)c2ccccc2)cc1 | 2.0 | -3.7 | -1.0 | 27.4 | 59.4*
O=C(O)[C@H]1CCCC[C@H]1C(=O)NCCc1ccccc1 | -1.0 | -2.9 | -0.6 | -1.5 | 44.8*
O=C(COc1ccc(Cl)cc1)NCC(c1ccco1)S(=O)(=O)c1ccc(F)cc1 (configuration not stated) | . | 10.9 | . | . | .
CCC(C(=O)Nc1ccc(C)c(C)c1)n1c(=O)c(C(F)(F)F)nc2ccccc21 (configuration not stated) | . | 2.1 | . | . | .
Cc1nc2sccn2c(=O)c1S(=O)(=O)Nc1ccc(N2CCN(C(=O)C(C)C)CC2)cc1 | 2.9 | 50.7*! | -1.4 | 1.0 | -5.3
O=C(O)c1ccc(N/N=C/c2ccc(-c3cccc(Cl)c3)o2)cc1 | 12.1 | . | . | 2.8 | .
CCc1nc2ccc(C(=O)NCCc3ccc(OC)c(OC)c3)cc2nc1CC | 3.5 | 2.6 | -0.4 | 8.2 | -0.6
Cc1ccc2[nH]c(C)c(/C=N/Nc3nc4ccccc4s3)c2c1 | 5.8 | -6.7 | 0.5 | 58.4* | -1.1
N#Cc1c2c(c(NCc3ccco3)n3c1nc1ccccc13)CCC2 | -1.9 | 4.2 | -0.4 | -1.8 | 0.1
O=C(CN1C(=O)CSc2ccc(S(=O)(=O)N3CCCC3)cc21)NCc1ccccc1Cl | . | 3.0 | -0.4 | . | .
CC1Cc2cc(S(=O)(=O)CCC(=O)Nc3ccc(F)cc3Cl)ccc2N1C(=O)C1CC1 (configuration not stated) | . | -6.1 | . | . | .
CCSC1=NC2(CCN(C(=O)NC3CCCCC3)CC2)N=C1c1ccc(C)c(C)c1 | . | 3.9 | 1.0 | . | .
CCCn1c(C(=O)OC)cc2c1ccn2-c1ccc(F)cc1 | -3.0 | 31.9* | 0.9 | 7.7 | 9.6
CCc1cccc(CC)c1NC(=O)C(Cc1ccccc1)NS(=O)(=O)c1cccc2nsnc12 (configuration not stated) | . | -9.2 | 0.2 | . | .
Cc1ccc(CSc2nc3cccnc3n2Cc2nc(-c3ccccc3F)oc2C)cc1 | . | . | -0.6 | . | .
C=CCNC(=O)c1oc2ccc(S(=O)(=O)N3CCC4(CC3)OCCO4)cc2c1C | 0.3 | 32.8* | 0.3 | -4.5 | -1.0
